According to ChEMBL document CHEMBL2218924, “A broad activity screen in support of a chemogenomic map for kinase signalling research and drug discovery” (Biochem J, 2013):

What follows are compounds tested against Macrophage-stimulating protein receptor (Homo sapiens) (UniProt Q04912). Details: at 10 µM.
Macrophage-stimulating protein receptor (Homo sapiens), sequence (Q04912 25-304 limits assumed): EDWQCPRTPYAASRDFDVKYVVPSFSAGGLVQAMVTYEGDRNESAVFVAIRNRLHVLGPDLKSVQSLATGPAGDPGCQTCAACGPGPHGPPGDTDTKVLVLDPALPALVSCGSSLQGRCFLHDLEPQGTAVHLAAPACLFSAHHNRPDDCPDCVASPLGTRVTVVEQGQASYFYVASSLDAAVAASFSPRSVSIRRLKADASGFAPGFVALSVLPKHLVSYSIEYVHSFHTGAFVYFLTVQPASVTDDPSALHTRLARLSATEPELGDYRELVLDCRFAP
Macrophage-stimulating protein receptor (Homo sapiens), sequence (Q04912 310-1400 limits assumed): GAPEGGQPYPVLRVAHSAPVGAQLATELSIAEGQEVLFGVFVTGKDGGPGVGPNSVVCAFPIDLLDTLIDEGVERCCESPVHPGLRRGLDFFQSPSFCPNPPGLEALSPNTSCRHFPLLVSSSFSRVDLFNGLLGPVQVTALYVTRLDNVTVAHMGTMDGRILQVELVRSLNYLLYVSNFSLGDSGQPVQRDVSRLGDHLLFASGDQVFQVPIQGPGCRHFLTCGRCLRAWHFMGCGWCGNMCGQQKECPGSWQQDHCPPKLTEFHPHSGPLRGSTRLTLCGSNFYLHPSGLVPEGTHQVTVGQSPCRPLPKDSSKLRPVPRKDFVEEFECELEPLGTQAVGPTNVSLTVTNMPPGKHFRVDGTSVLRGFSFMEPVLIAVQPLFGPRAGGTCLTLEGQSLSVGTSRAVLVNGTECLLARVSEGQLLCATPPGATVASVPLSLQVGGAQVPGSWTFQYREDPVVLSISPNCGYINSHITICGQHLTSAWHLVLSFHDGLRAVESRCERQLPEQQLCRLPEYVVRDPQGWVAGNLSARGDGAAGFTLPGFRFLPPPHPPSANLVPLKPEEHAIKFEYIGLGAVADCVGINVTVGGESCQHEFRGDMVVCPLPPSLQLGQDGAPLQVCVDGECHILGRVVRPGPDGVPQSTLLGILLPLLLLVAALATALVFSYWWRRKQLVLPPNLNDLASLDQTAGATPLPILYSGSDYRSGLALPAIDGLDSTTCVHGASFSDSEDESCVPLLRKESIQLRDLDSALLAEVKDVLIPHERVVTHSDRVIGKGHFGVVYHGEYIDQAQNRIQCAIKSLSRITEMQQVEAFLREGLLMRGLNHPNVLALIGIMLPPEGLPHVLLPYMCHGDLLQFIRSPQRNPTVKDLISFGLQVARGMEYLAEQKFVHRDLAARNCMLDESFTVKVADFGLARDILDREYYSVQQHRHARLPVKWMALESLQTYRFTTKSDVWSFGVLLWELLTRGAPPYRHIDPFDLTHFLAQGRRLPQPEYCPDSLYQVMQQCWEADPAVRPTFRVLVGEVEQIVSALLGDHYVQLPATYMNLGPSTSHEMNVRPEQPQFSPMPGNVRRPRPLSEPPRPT

First: O=c1c(-c2ccc(F)cc2)c(-c2ccncc2)[nH]n1-c1ccc(Cl)cc1
Second: NC(=O)c1ccc(-c2nc(-c3ccc4c(c3)OCCO4)c(-c3ccccn3)[nH]2)cc1
The residual activity of the first is lower: 80% for the first, 86% for the second.

Going from `O=C(c1cc2cc(O)ccc2[nH]1)c1cc2cc(O)ccc2[nH]1` to `O=C1NC(=O)C(c2c[nH]c3ccccc23)=C1c1c[nH]c2ccccc12`, the residual activity rises from 33% to 70%.

Going from `COc1ccc(COc2ccc(Cc3cnc(N)nc3N)cc2OC)cc1` to `CCCCc1c(-c2ccc(OC)cc2)[nH]c2nccnc12`, the residual activity rises from 62% to 103%.

Going from `N#Cc1c(NC(=O)c2cccc3ccccc23)sc2c1CCCC2` to `CC(C)N(CCC(=O)c1ccc2ccccc2c1)Cc1ccccc1`, the residual activity rises from 65% to 67%.

First: CN(C)S(=O)(=O)c1ccc2c(c1)/C(=C/c1cc3c([nH]1)CCCC3)C(=O)N2
Second: CCN(CC)CCNC(=O)c1c(C)[nH]c(/C=C2\C(=O)Nc3ccc(Cl)cc32)c1C
The residual activity of the first is higher: 83% for the first, 40% for the second.

Compared with `COc1cc2c(cc1OC)-c1n[nH]c(Nc3cccc(F)c3)c1C2`, `COc1cc2nccc(Oc3ccc(NC(=O)Nc4cc(C)on4)c(Cl)c3)c2cc1OC` is lower in residual activity: 68% for the first, 3% for the second.

Going from `O=c1cc(N2CCOCC2)oc2c(-c3ccccc3)cccc12` to `COc1ccc2c(c1)c(C1=C(c3c[nH]c4ccccc34)C(=O)NC1=O)cn2CCCN(C)C`, the residual activity falls from 65% to 56%.

First: O=C1NC(=O)C(c2cn(CCCO)c3ncccc23)=C1c1cnccn1
Second: N#C/C(=C1/Nc2ccccc2S1)c1ccnc(NCCc2cccnc2)n1
The residual activity of the first is higher: 58% for the first, 46% for the second.

`Nc1nc(Nc2ccc(S(N)(=O)=O)cc2)nn1C(=O)c1c(F)cccc1F` was tested, and the residual activity was 33%.

Each compound was assayed against Proto-oncogene tyrosine-protein kinase ROS (Homo sapiens) (UniProt P08922). Details: at 1 µM.
Proto-oncogene tyrosine-protein kinase ROS (Homo sapiens), sequence (P08922 whole entry): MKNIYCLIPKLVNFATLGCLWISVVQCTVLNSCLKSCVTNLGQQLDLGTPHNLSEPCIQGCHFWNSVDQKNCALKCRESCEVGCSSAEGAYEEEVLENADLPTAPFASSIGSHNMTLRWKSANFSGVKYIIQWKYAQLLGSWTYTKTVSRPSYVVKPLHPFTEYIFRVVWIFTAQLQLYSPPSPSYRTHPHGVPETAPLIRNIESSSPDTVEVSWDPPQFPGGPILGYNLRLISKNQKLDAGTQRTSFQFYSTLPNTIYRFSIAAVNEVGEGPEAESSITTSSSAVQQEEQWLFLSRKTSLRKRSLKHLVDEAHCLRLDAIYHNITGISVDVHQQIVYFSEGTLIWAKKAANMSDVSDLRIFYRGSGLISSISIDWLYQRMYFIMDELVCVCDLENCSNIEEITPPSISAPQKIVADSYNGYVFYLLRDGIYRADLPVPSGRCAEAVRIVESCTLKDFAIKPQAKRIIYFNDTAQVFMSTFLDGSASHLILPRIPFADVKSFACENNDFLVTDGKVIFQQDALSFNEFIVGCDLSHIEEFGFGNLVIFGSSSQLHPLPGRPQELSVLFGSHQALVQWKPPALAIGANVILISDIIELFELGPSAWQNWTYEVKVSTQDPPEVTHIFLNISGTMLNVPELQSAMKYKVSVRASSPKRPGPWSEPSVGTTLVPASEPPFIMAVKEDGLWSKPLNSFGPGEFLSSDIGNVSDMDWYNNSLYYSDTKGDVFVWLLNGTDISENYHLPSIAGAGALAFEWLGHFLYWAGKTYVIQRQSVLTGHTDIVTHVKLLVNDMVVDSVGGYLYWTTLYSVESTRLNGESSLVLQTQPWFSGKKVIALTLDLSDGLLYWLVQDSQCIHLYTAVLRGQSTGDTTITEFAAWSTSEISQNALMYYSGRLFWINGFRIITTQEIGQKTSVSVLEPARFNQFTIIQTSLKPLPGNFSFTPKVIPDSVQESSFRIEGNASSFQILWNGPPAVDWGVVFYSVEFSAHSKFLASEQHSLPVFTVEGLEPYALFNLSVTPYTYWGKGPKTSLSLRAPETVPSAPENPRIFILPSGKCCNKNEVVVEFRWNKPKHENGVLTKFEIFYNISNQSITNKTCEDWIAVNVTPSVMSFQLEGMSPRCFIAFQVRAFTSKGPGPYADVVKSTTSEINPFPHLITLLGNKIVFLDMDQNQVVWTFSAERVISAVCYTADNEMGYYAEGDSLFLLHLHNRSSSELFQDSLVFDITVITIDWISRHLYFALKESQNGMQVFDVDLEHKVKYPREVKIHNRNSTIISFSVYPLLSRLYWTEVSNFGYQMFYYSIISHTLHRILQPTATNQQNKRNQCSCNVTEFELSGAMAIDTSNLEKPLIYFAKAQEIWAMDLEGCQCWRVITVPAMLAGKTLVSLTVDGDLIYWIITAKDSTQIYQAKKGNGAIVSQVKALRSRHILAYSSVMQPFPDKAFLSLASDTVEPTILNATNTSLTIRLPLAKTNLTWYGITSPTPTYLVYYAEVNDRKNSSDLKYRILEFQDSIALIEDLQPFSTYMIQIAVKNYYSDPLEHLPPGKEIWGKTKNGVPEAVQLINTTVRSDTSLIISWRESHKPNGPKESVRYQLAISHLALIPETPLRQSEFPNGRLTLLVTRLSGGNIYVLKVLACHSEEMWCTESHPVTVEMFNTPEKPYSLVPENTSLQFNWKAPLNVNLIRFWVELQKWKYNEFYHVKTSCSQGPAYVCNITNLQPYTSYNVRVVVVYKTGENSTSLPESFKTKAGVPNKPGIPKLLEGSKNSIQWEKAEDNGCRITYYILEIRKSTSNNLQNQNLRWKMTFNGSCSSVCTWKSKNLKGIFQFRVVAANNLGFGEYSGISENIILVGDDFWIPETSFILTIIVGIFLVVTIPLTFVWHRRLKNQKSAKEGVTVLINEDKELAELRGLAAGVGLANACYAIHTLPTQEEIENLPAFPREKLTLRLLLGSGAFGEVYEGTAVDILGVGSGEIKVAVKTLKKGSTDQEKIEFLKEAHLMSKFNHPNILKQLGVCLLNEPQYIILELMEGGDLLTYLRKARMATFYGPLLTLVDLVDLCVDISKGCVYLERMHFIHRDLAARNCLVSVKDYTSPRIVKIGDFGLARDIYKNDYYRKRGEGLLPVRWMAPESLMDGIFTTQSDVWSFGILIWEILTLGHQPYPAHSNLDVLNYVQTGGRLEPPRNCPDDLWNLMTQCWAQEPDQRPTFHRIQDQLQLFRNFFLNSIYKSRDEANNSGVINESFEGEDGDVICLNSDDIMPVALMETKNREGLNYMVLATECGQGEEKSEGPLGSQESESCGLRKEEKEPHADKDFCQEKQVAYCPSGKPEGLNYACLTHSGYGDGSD

First: Cn1c2ccccc2c2c3c(c4c5ccccc5n(CCC#N)c4c21)CNC3=O
Second: N#Cc1c(NC(=O)c2cccc3ccccc23)sc2c1CCCC2
The residual activity of the first is lower: 1% for the first, 93% for the second.

Going from `COc1ccc(COc2ccc(Cc3cnc(N)nc3N)cc2OC)cc1` to `COc1cc2nccc(Oc3ccc(NC(=O)Nc4cc(C)on4)c(Cl)c3)c2cc1OC`, the residual activity falls from 81% to 24%.

`Nc1nc(Nc2ccc(S(N)(=O)=O)cc2)nn1C(=O)c1c(F)cccc1F` showed a residual activity of 101%.

Each compound was assayed against Proto-oncogene tyrosine-protein kinase ROS (Homo sapiens) (UniProt P08922). Details: at 10 µM.

First: c1ccc(-c2cnc(Nc3ccc(OCCN4CCCC4)cc3)s2)cc1
Second: N#Cc1c(NC(=O)c2cccc3ccccc23)sc2c1CCCC2
The residual activity of the first is lower: 80% for the first, 96% for the second.

First: Cn1c2ccccc2c2c3c(c4c5ccccc5n(CCC#N)c4c21)CNC3=O
Second: CCCCc1c(-c2ccc(OC)cc2)[nH]c2nccnc12
The residual activity of the first is lower: 3% for the first, 88% for the second.

Going from `Nc1nc(Nc2ccc(S(N)(=O)=O)cc2)nn1C(=O)c1c(F)cccc1F` to `COc1cc2nccc(Oc3ccc(NC(=O)Nc4cc(C)on4)c(Cl)c3)c2cc1OC`, the residual activity falls from 82% to 16%.
